POLI inh: qHTS for Inhibitors of Polymerase Iota; DNA polymerase iota (Homo sapiens), Q9UNA4; Pol iota fluorescent replication assay, 10 min; Potency, µM (highest dose often 115 µM), for inactives: at the highest dose activity, negative = inhibition, hits mostly inhibitors; hit rate 1% among 390,000; note: potency is the fitted concentration of half-maximal effect
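Fluorescent replication assay read twice, at 0 min and 10 min after adding 50 nM (final) substrate. Enzyme (10 nM) and compounds were first incubated 15 min at room temperature; enzyme-free buffer wells were negative controls.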
PI5P4K alpha inh: qHTS for Inhibitors of phosphatidylinositol 5-phosphate 4-kinase (PI5P4K); max response, %; Phosphatidylinositol 5-phosphate 4-kinase type-2 alpha (Homo sapiens), P48426; PI5P4Kalpha enzyme, ADP-Glo luminescence, 60 min; hits give low values; hit rate 1.2% among 330,000; AID 652105, 2013; active = max response of -50% or lower; inconclusive = between -30% and -50%; inactive = -30% or higher; note: value at the top dose of about 77 µM; % is set by controls: 0 for no effect and ±100 for the full control effect
Target sequence (P48426 whole entry, looked up): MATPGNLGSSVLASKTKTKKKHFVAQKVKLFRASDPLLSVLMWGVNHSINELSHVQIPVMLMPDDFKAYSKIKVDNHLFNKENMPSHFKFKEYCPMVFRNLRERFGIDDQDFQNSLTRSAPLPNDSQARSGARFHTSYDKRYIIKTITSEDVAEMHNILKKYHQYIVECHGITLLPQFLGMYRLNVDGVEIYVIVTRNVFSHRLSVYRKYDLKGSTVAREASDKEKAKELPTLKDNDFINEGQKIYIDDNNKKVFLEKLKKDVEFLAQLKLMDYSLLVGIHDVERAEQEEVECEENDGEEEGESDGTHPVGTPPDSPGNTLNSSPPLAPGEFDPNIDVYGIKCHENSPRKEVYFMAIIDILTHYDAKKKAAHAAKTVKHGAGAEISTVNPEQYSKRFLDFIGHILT
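Quantitative HTS of the MLSMR library against PI5P4Kalpha with substrate. ATP added last at 5 microM final; room temperature, 60 minutes. Remaining ATP depleted, ADP converted and read as luminescence.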
POLH inh: qHTS for Inhibitors of Polymerase Eta; DNA polymerase eta (Homo sapiens), Q9Y253; recombinant Pol eta, fluorescent DNA replication assay; Potency, µM (top dose mostly 114 µM), for the others: at the top dose activity change, negative = inhibition, hits mostly inhibitors; hit rate 1.2% among 390,000; note: potency is the fitted concentration of half-maximal effect; % is set by controls: 0 for no effect and ±100 for the full control effect
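Pol eta (10 nM) was preincubated with compounds for 15 min at room temperature, after which fluorescent replication substrate (50 nM final) was added to start the reaction. Fluorescence was read kinetically at 0 and 10 min.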
Pol beta inh: qHTS Assay for Inhibitors of DNA Polymerase Beta; AID 485314, 2010; Potency, µM (highest dose often 114 µM), inactives show at the top dose activity change, negative = inhibition, usual class: inhibitors; P06746; hit rate 1.3% among 340,000; Pol beta primer extension/strand displacement, fluorescence kinetic; note: potency is the fitted concentration of half-maximal effect; % is set by controls: 0 for no effect and ±100 for the full control effect
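Pol beta (10 nM) and compounds were preincubated 15 min at room temperature, then 50 nM substrate (final) started primer extension/strand displacement. Reads were taken at 0 and 10 min; concentration-response data were fitted to a four-parameter Hill equation.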
POLK inh: qHTS for Inhibitors of Polymerase Kappa | Potency, µM (series often up to 107 µM), without a hit: at the top dose activity, negative = inhibition, most hits filed as inhibitors | hit rate 0.53% among 400,000 | AID 588579, 2011 | purified Pol kappa, fluorescent DNA synthesis assay, 10 min | DNA polymerase kappa (Homo sapiens), Q9UBT6; note: potency is the fitted concentration of half-maximal effect; % is set by controls: 0 for no effect and ±100 for the full control effect
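10 nM Pol kappa was preincubated with compounds for 15 min at room temperature. Reaction started with 50 nM (final) substrate. Fluorescence read kinetically at 0 and 10 min.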
WRN inhibitor: qHTS for Inhibitors of WRN Helicase; AID 651768, 2012; WRN helicase unwinding, fluorescent forked duplex, kinetic; Bifunctional 3'-5' exonuclease/ATP-dependent helicase WRN (Homo sapiens), Q14191; hit rate 0.46% among 360,000; Potency, µM (series often up to 114 µM), inactives show at the top dose activity change, negative = inhibition, hits mostly inhibitors; note: potency is the fitted concentration of half-maximal effect; % is set by controls: 0 for no effect and ±100 for the full control effect; nearly all actives have a fitted effect of over 55% in size
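WRN at 20 nM final was preincubated with compound for 15 min at room temperature; reaction started with 100 nM forked duplex oligonucleotide carrying fluorophore and quencher plus 2 mM ATP (final). Unwinding followed kinetically by red fluorescence (ex 525/em 598 nm).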
An asterisk follows results filed as active; [ ] = dose if it differs, or a comment. The list is not random: actives were taken first. Their share in the collection is about 2.8%. Unless noted, calls come from the whole dose curve; as a rule, active = well fitted curve in the direction sought with a large enough effect; inconclusive = small, poorly fitted or top-dose-only effect, or another doubt; inactive = no such curve, though single readings can be large; an effect the other way counts as inactive or inconclusive.

Screening O=C(Nc1cccc(S(=O)(=O)NC2=NCCCCC2)c1)C1COc2ccccc2O1 (centres undefined) returned POLI inh inconclusive, PI5P4K alpha inh inconclusive, POLH inh inconclusive, Pol beta inh 13µM*, POLK inh -24% and WRN inhibitor inconclusive.
Screening O=C1OC(c2ccccc2)=N/C1=C\C=C\c1ccco1 returned POLI inh inconclusive, PI5P4K alpha inh 12, POLH inh 3%, Pol beta inh 4%, POLK inh -18% and WRN inhibitor -9%.
For COc1ccccc1CNC(=O)c1cnc2sc(N3CCOCC3)nn2c1=O the results were POLI inh -27%, POLH inh 5%, Pol beta inh 11% and POLK inh 0%.
C=CCn1c(SCC(=O)NCC2CCCO2)nc2scc(-c3ccco3)c2c1=O (centres undefined) was read as POLI inh inconclusive, POLH inh -9%, Pol beta inh 7.1µM*, POLK inh -33% and WRN inhibitor -1%[11.6 µM].
For O=c1nc(/C=C/c2cc([N+](=O)[O-])ccc2Cl)cc(C(F)(F)F)[nH]1 the results were POLI inh inconclusive, PI5P4K alpha inh -9, POLH inh 22µM*, Pol beta inh 6%, POLK inh 12% and WRN inhibitor -26%[57.1 µM].
CC1=NN(c2ccc(C)cc2)C(=O)/C1=C\C=C\c1ccccc1 was read as POLI inh 100%, PI5P4K alpha inh 4, POLH inh inconclusive, Pol beta inh -5%, POLK inh -4% and WRN inhibitor -6%[11.6 µM].
Screening O=C(C=Cc1ccccc1)c1cc(Br)ccc1O returned POLI inh 75%, PI5P4K alpha inh 2, POLH inh -19%, POLK inh -9% and WRN inhibitor -18%.
`CCCn1c2ccccc2c2cnn(CC(=O)NCC3CCN(Cc4ccccc4C)CC3)c(=O)c21` gave POLI inh 30%, POLH inh -8%, Pol beta inh 28% and POLK inh -12%.
`COC(=O)c1c(C)sc(-c2c(-c3ccc(F)cc3)[nH]c3[nH]c(=O)[nH]c(=O)c23)c1O` gave POLI inh inconclusive, Pol beta inh 56µM* and POLK inh inconclusive.
`COc1cccc(C(C)=C2SC(=S)NC2=O)c1` gave POLI inh -13%, PI5P4K alpha inh -71*, POLH inh -7%, POLK inh -17% and WRN inhibitor -17%.
`O=C(O)CCCN1C(=O)/C(=C\c2ccccc2OCc2ccccc2)SC1=S` gave POLI inh inconclusive, PI5P4K alpha inh -1, POLH inh 79µM*, Pol beta inh inconclusive, POLK inh -14% and WRN inhibitor inconclusive.
O=C(/C=C/c1ccc(O)cc1)c1ccc(NC2=C(N3CCCCC3)C(=O)c3ccccc3C2=O)cc1 was read as POLI inh 28µM*, PI5P4K alpha inh -29, POLH inh inconclusive, Pol beta inh inconclusive, POLK inh -11% and WRN inhibitor -35%.
O=C(CCC1N=C2c3ccccc3N=C(SCC(=O)Nc3ccc(F)cc3)N2C1=O)NCc1cccs1 (centres undefined) was read as POLI inh 16%, POLH inh -19%, Pol beta inh -1% and POLK inh -3%[60.1 µM].
Screening O=C(N/N=C/c1c(-c2ccccc2)[nH]c2ccccc12)c1cccnc1 returned POLI inh -26%, PI5P4K alpha inh -12, POLH inh -13%, Pol beta inh inconclusive, POLK inh -23% and WRN inhibitor -23%.
For O=C1CCNc2cc3ccccc3cc21 the results were POLI inh -14%, PI5P4K alpha inh inconclusive, POLH inh inconclusive, Pol beta inh 25µM*, POLK inh -17% and WRN inhibitor inconclusive.
CCCCCCCNC1=CC(=O)CC(c2ccco2)C1 (centres undefined) was read as POLI inh inconclusive, POLH inh -24%, Pol beta inh 11µM*, POLK inh -25% and WRN inhibitor -27%.
CCc1ccc(NC(=O)C2CCN(S(=O)(=O)c3ccc4[nH]c5c(c4c3)CCCCC5)CC2)cc1 was read as POLI inh 7%, POLH inh -21%, Pol beta inh 24% and POLK inh 2%.
For CCOC(=O)c1cc2c(=O)n3ccccc3nc2n(Cc2ccco2)c1=NC(=O)c1ccc(C)c(C)c1 the results were POLI inh inconclusive, POLH inh -13%, Pol beta inh -20% and POLK inh -23%.
Screening COc1cc(NC(=O)COCc2cc(-c3ccc4c(c3)OCO4)on2)cc(OC)c1 returned POLI inh 13%, POLH inh -23%, Pol beta inh -19% and POLK inh -2%.
Screening O=C1C=CC(=O)N1Cc1ccccc1 returned POLI inh 13%, PI5P4K alpha inh -86*, POLH inh -7%, Pol beta inh 24%, POLK inh -1% and WRN inhibitor -14%.
Screening CCOC(=O)c1ccc(NC(=O)Cn2cnc3sc(C(=O)OCC)c(C)c3c2=O)cc1 returned POLI inh -6%, POLH inh 3%, Pol beta inh 16% and POLK inh -7%[60.1 µM].
`O=C(CNS(=O)(=O)c1c(Cl)cccc1Cl)OCC(=O)c1ccc[nH]1` gave POLI inh 16µM*, PI5P4K alpha inh -51*, POLH inh 45µM*, Pol beta inh inconclusive, POLK inh inconclusive and WRN inhibitor -4%[11.6 µM].
Screening Cc1cc(C)cc(N2CC(c3nc(-c4ccccc4C)no3)CC2=O)c1 (centres undefined) returned POLI inh -11%, POLH inh -18%, Pol beta inh 2% and POLK inh -2%.
Screening Cc1ccc(C)c(N2C(=N)S/C(=C\c3ccc(-c4ccccc4C(=O)O)o3)C2=O)c1 returned POLI inh 14µM*, PI5P4K alpha inh -52*, POLH inh 22µM*, Pol beta inh inconclusive, POLK inh inconclusive and WRN inhibitor inconclusive.
COc1ccc(C(=O)NCCc2sc(-c3ccc(Cl)cc3)nc2C)c(OC)c1 was read as POLI inh 10%, POLH inh -22%, Pol beta inh -6% and POLK inh -2%[60.1 µM].
CCc1ccc(S(=O)(=O)/N=C2\C=C(NS(=O)(=O)c3ccccc3)C(=O)c3ccccc32)cc1 was read as POLI inh inconclusive, PI5P4K alpha inh inconclusive, POLH inh 89µM*, Pol beta inh inconclusive, POLK inh -27% and WRN inhibitor -12%.
CCc1ccc(NC(=O)N2CCN(Cc3nc4ccc(C)cc4o3)CC2)cc1 was read as POLI inh 23%, POLH inh -12%, Pol beta inh 0% and POLK inh -7%[60.1 µM].
